Rows were chosen to be rich in hits. Some 12% of all compounds tested hit in one or more screens of this group.
L3MBTL1 inh: blocks human L3MBTL1 | Q9Y468 | AlphaScreen L3MBTL1–H3K9me1 peptide binding | Potency, µM (top dose mostly 57.1 µM), inactives show at the top dose activity, negative = inhibition, hits mostly inhibitors | 0.66% of 230,000 active | AID 485360; note: potency is the fitted concentration of half-maximal effect; % is set by controls: 0 for no effect and ±100 for the full control effect; nearly all actives have a fitted effect of over 60% in size
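AlphaScreen assay: L3MBTL1 (50 nM final) was preincubated 30 min at room temperature with biotinylated H3(1-15)K9me1 peptide (75 nM final), then 30 min with library compounds; streptavidin donor and nickel chelate acceptor beads (10 ug/mL final) added, 30 min dark.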
Sfp inh: Sfp phosphopantetheinyl transferase inhibition. Biochemical Sfp PPTase activity, qHTS. Potency, µM, inactives show largest response in the series, negative = inhibition, hits mostly inhibitors. 3.5% of 310,000 active. AID 1490;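 note: the enzyme is Sfp with the accession as filed and its product quenches rhodamine fluorescence; potency is the fitted concentration of half-maximal effect; 0% = enzyme reaction without inhibitor and -100% = no enzyme wells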
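Reaction rates are the 30-min fluorescence difference (ex 525, em 598 nm) in wells containing 15 nM Sfp, 5 uM rhodamine-CoA and 12.5 uM BHQ-2-YbbR at pH 7.6 with 10 mM MgCl2.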
JMJD2A Tudor inh: inhibitors of human JMJD2A Tudor domain | AlphaScreen JMJD2A-Tudor / H3K4me3 peptide binding | AID 504339 | Potency, µM (top dose mostly 114 µM), without a hit: top-dose activity change, negative = inhibition, actives largely listed as inhibitors | O75164 | 4.4% of 390,000 active; note: potency is the fitted concentration of half-maximal effect; % is set by controls: 0 for no effect and ±100 for the full control effect; nearly all actives have a fitted effect of over 50% in size
G9a block: G9a (human) methyltransferase inhibition; Q96KQ7; G9a H3K9 monomethylation, AlphaScreen, 2 h; Potency, µM (series often up to 102 µM), for inactives: at the highest dose activity, negative = inhibition, hits mostly inhibitors; 8.8% of 350,000 active; AID 504332; note: potency is the fitted concentration of half-maximal effect; % is set by controls: 0 for no effect and ±100 for the full control effect; nearly all actives have a fitted effect of over 75% in size
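Chemiluminescent proximity detection of H3K9 monomethylation, read after 10 min bead incubation in the dark. Reaction: 20 nM G9a, 500 nM biotin-H3K9 peptide, 20 uM SAM cofactor, 2 h, room temperature, following 15 min enzyme-compound preincubation.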
HP1b chromo inh: HP1-beta chromodomain-methylated histone interaction inhibition | AlphaScreen HP1-beta / biotin-H3K9me3 peptide binding | Potency, µM (series often up to 114 µM), without a hit: at the highest dose activity change, negative = inhibition, most hits filed as inhibitors | 0.56% of 390,000 active; note: potency is the fitted concentration of half-maximal effect; nearly all actives have a fitted effect of over 70% in size
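Compound inhibition of the preformed complex between 50 nM HP1-beta and 50 nM biotinylated H3K9me3 peptide was read by AlphaScreen. Buffer was PBS pH 7.4 with 0.01% Tween-20. Incubations ran 30 min at room temperature, with 10 ug/mL donor/acceptor beads.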
BAZ2B inh: BAZ2B (human) inhibition. Q9UIF8. AlphaScreen BAZ2B-H3K14Ac peptide displacement. Potency, µM (top dose mostly 114 µM), for inactives: at the highest dose activity change, negative = inhibition, actives largely listed as inhibitors. 4.4% of 360,000 active; note: potency is the fitted concentration of half-maximal effect; % is set by controls: 0 for no effect and ±100 for the full control effect; nearly all actives have a fitted effect of over 60% in size
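BAZ2B (50 nM) with biotin-H3(5-23)K14Ac peptide (50 nM) in PBS pH 7.4, 0.01% Tween-20, preformed 30 min, then compound 30 min at room temperature; top concentration 110uM. AlphaScreen streptavidin donor/nickel chelate acceptor beads (10 ug/mL final), 20 min dark, signal read.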
12-hLO cuvette: blocks human 12-lipoxygenase product formation in cuvette; shares compounds with BAZ2B inh; purified 12-hLO, cuvette UV 234 nm product formation; Potency, µM, most hits filed as inhibitors; 60% of 35 active; AID 2163;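 active = compounds that slowed 12-hLO product formation enough to yield a measured IC50 potency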
JMJD2E inh: JMJD2E demethylase inhibition by 8HQ compounds | shares compounds with BAZ2B inh | JMJD2E demethylase, FDH-coupled NADH fluorescence (FDH is formaldehyde dehydrogenase) | Potency, µM (titrated, usually from 57 µM), for the others: top-dose activity, negative = inhibition, actives largely listed as inhibitors | 89% of 130 active
ME-1 growth: reduces ME-1 leukemia cell proliferation; shares compounds with BAZ2B inh; ME-1 cell proliferation, ATP luminescence, 48 h; Potency, µM (series often up to 56.1 µM), for inactives: at the highest dose activity change, negative = inhibition, actives largely listed as inhibitors; 20% of 140 active
The depositor's hits bear a star; i = inactive; ? = inconclusive; · = no result given; ! = a repeat was not active; [ ] = remark or other dose. Unless noted, calls come from the whole dose curve; as a rule, active = well fitted curve in the direction sought with a large enough effect; inconclusive = small, poorly fitted or top-dose-only effect, or another doubt; inactive = no such curve, though single readings can be large; an effect the other way counts as inactive or inconclusive.

SMILES	L3MBTL1 inh	Sfp inh	JMJD2A Tudor inh	G9a block	HP1b chromo inh	BAZ2B inh	ME-1 growth	others
COCCCN1CCN(C2Cc3ccccc3Sc3ccc(Cl)cc32)CC1 (stereo not given)	-4.7%	-8.3%	22.4µM*	?	-12.7%	?	-22.5%[25.6 µM]
O=[N+]([O-])c1c(C(Cl)Cl)nn(-c2ccccc2)c1N1CCCC1	?	2.9%	25.1µM*	?	?	12.6µM*	-8.7%[25.6 µM]
COc1cc2c(cc1OC)C1(CCCC1)CNC2C (stereo not given)	-7.8%	9.9%	-17.4%	-9.3%[59 µM]	33.6%	1.8%	·
O=C(c1cc(Br)ccc1Cl)N1CCN(c2ncccn2)CC1	·	-8.1%	?	-5.7%	4.8%	11.2%	·
Nc1nc(-c2ccc3c(c2)NC(=O)CO3)cs1	·	?	?	?	-1.2%	?	-1.7%[25.6 µM]
O=C(NCCc1ccccc1)c1cccc(Br)n1	·	-18.5%	·	-2.1%	·	·	-12.9%
CC(C)(c1cc(Br)c(O)c(Br)c1)c1cc(Br)c(O)c(Br)c1	-21.9%	·	89.1µM*	5.7%[0.501 µM]	0.1%	56.2µM*	4.1%
CCOc1ccccc1Nc1ccnc2cc(Cl)ccc12	-0.3%	0.2%	16.2%	3.9%	89.6%	4.8%	·
CC(=O)NC(c1cc(Cl)c2cccnc2c1O)C1CC1 (stereo not given)	-2.5%	·	?	13.4%[12.7 µM]	84.2%	31.6µM*	·	12-hLO cuvette=3µM*;JMJD2E inh=18.2µM*
C=C1c2cccc(O)c2C(O)=C2C(=O)[C@@]3(O)C(O)=C(C(N)=O)C(=O)[C@@H](N(C)C)[C@@H]3[C@@H](O)[C@H]12	·	?	·	3.98µM*	·	·	-2.8%
CC(=O)NC(c1cc(F)c2cccnc2c1O)C(C)C (stereo not given)	-20.5%	·	·	4.3%[12.7 µM]	·	79.4µM*	·	12-hLO cuvette=i;JMJD2E inh=20.4µM*
COc1ccc(Oc2nc(-c3ccccn3)ncc2OC)cc1	?	-17.6%	89.1µM*	?	31.8%	28.2µM*	?
O=c1/c(=C\c2cccn2-c2ccccc2)sc2nc3ccccc3n12	-7.4%	-15.7%	-5.3%	?	22.1%	1.4%	·
CN=CC1=C(O)c2ccccc2C1=O	-2.6%	24.7%	-4.3%	1.5%[59 µM]	18.2%	0.7%	·
CC(=O)NCc1cc(Cl)c2cccnc2c1O	22.4µM*	·	·	11.7%[12.7 µM]	·	10µM*	·	12-hLO cuvette=i;JMJD2E inh=20.4µM*
CC(=O)NC(c1cc(Cl)c2cccnc2c1O)C(C)C (stereo not given)	-11.8%	·	?	9.1%[12.7 µM]	32.1%	79.4µM*	·	12-hLO cuvette=2.6µM*;JMJD2E inh=22.9µM*
O=[N+]([O-])c1cc2c(cc1/C=N/n1c(-c3ccccn3)n[nH]c1=S)OCO2	?	22.4µM*	3.98µM*	0.794µM*	?	7.08µM*	?
COc1cccc2c1C(=O)c1c(O)c3c(c(O)c1C2=O)C[C@@](O)(C(C)=O)C[C@@H]3O[C@H]1C[C@H](N)[C@H](O)[C@H](C)O1	-20.2%	50.1µM*!	?	35.5µM*	-16.3%	35.5µM*	0.251µM*
O=C(CCN=C1NS(=O)(=O)c2ccccc21)Nc1ccc(Cl)cc1F	7.6%	·	-11.4%	-4.2%[2.33 µM]	43.5%	11.2%	·
CCN(CC)CCN(C(=O)C1=COCCO1)c1nc2ccc(C)cc2s1	·	1.0%	-10.3%	-19.4%	19.6%	-21.7%	·
O=C(c1ccccc1Cl)N1CCCC(c2nc3c(nnn3Cc3ccc(F)cc3F)c(=O)[nH]2)C1 (stereo not given)	·	·	-20.5%	5.7%[59 µM]	17.3%	-3.4%	·
NCc1cn(Cc2ccccc2)nc1-c1ccccc1	·	·	-16.3%	·	22.1%	·	·
O=C1OCC2OC(O)C(O)C(O)C2OC(=O)c2cc(O)c(O)c(O)c2-c2c(O)c(O)c3oc(=O)c4c(c(O)c(O)c5oc(=O)c2c3c54)-c2c1cc(O)c(O)c2O (stereo not given)	·	3.55µM*	·	?	·	0.708µM*	?
NC(=O)N(CCC(=O)O)c1ccccc1	-29.1%	8.9%	8.9%[57.1 µM]	?	15.5%	50.1µM*	-11.6%[25.6 µM]
Cc1ccc(Cl)cc1NC(=S)N(CCN(C)C)C(C)c1ccccn1 (stereo not given)	·	-10.1%	-2.5%	-26.1%	20.7%	·	-6.5%[25.6 µM]
SMILES	L3MBTL1 inh	Sfp inh	JMJD2A Tudor inh	G9a block	HP1b chromo inh	BAZ2B inh	ME-1 growth	others
Cc1ccsc1C1Nc2ccc3ncccc3c2C2=C1C(=O)CC(C)(C)C2 (stereo not given)	-10.5%	9.0%	-27.9%	-0.7%	-3.1%	-4.6%	·
COCCn1c(C)cc(C2=NNC(=NC(C)(C)C)SC2)c1C	-9.2%	-7.3%	?	?	-9.3%	-32.6%	·
Cc1cccc(C(C)C)c1NC(=O)COC(=O)CCN1C(=O)C2CC=CCC2C1=O (stereo not given)	·	13.3%	-9.0%	8.2%	29.6%	-5.1%	·
Cc1ccc(S(=O)(=O)N2CCOCC2)cc1NC(=O)COC(=O)C1(C)CC1(Cl)Cl (stereo not given)	0.8%	·	-17.3%	·	9.1%	·	·
CC1CN(CCCCSc2ccccc2)CC(C)O1 (stereo not given)	-0.7%	3.9%	5.1%	8.1%	36.6%	0.0%	·
COc1ccc(NC(=O)C(NC(C)=O)C(=O)NCc2ccccc2)cc1 (stereo not given)	0.1%	16.4%	8.6%	-27.4%[59 µM]	19.7%	10.7%	·
CCC(=O)NC(c1cccs1)c1cc(Br)c2cccnc2c1O (stereo not given)	20.5%	·	·	-34.2%[12.7 µM]	·	70.8µM*	·	12-hLO cuvette=14µM*;JMJD2E inh=20.4µM*
O=c1c(O)cccc2cc(O)c(O)c(O)c12	0.562µM*	6.31µM*!	0.891µM*	0.562µM*	?	0.794µM*	?
CCOc1ccc(-n2c(Cc3cc(=O)[nH]c(=O)[nH]3)nnc2SCC(=O)OC)cc1	-1.0%	16.6%	-19.7%	?	7.9%	6.2%	·
O=C1CSC(=S)N1/N=C/c1ccc(O)c(O)c1O	1.12µM*	3.16µM*	3.16µM*	1.26µM*	1.78µM*	2.82µM*	?
O=[S+]([O-])(NC[C@H]1CCC[C@H](CN[S+](=O)([O-])c2c(F)cccc2F)C1)c1ccc2c(c1)OCCO2	·	·	-13.7%	·	·	·	·
CCCC(=O)NC(c1cccs1)c1cc([N+](=O)[O-])c2cccnc2c1O (stereo not given)	?	2.51µM*	14.1µM*	?	-6.6%	7.94µM*	?
